Activity calls are given as the source filed them.
How the values were obtained:
[1] = tested on: Plasmodium falciparum Sir2 (PF13_0152, Sir2A); test: pfSir2 binders on small-molecule microarrays, primary screen, biochemical, small-molecule microarray, 635 nm fluorescence (AID 1098); conditions: small-molecule microarray binding, fluorescence 635 nm; higher = more signal;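 further: score merges spot fluorescence intensity with its signal-to-noise ratio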
[2] = small-molecule microarray binders of probe aDKK1, primary screen, biochemical, biotinylated probe, 635/667 nm fluorescence (AID 1099); conditions: higher = more signal;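 further: score merges 667nm spot fluorescence with signal to noise across triplicate slides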
[3] = small-molecule microarray binders of probe aCHRDL2, primary screen, biochemical, biotinylated probe, 635/667 nm fluorescence (AID 1100); conditions: higher = more signal
[4] = splicing luciferase reporter signal modulators, primary screen, spliceosome inhibition project, cell-based, HEK293, splice +/- reporter (AID 1101); conditions: luminescence, 24 h, higher = more signal, called active from +8 up or from −8 down;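 further: HEK293 cells carrying a splicing-competent luciferase reporter gene; test concentration not given here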
[5] = molecular target: Fibroblast growth factor 10 (Homo sapiens) (UniProt O15520); test: FGF10 binders on small-molecule microarrays, primary screen, biochemical, small-molecule microarray, 635 nm fluorescence (AID 1102); conditions: FGF10 binding, fluorescence 635 nm, higher = more signal
Sequence of Fibroblast growth factor 10 (Homo sapiens) (O15520 whole entry, looked up): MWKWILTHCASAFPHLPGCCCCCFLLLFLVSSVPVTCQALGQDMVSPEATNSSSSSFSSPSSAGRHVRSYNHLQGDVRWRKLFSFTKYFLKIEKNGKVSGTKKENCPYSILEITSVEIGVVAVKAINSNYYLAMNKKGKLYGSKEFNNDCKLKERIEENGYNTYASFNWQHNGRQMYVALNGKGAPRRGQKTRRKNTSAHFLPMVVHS

[6] = tested on: glycogen synthase kinase-3 (GSK3A per assay name; protocol says GSK3B); test: GSK3 binders on small-molecule microarrays, primary screen, biochemical, small-molecule microarray, 635 nm fluorescence, GSK3A (AID 1103); conditions: small-molecule microarray binding, fluorescence 635 nm; higher = more signal; further: the record names both GSK3A and GSK3B
[7] = molecular target: Epidermal growth factor receptor (Homo sapiens) (UniProt P00533); test: EGFR binders on small-molecule microarrays, primary screen, biochemical, small-molecule microarray, 635 nm fluorescence (AID 1104); conditions: EGFR binding, higher = more signal;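 further: score merges 667 nm emission intensity with spot signal to noise over triplicate slides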
Sequence of Epidermal growth factor receptor (Homo sapiens) (P00533 whole entry, looked up): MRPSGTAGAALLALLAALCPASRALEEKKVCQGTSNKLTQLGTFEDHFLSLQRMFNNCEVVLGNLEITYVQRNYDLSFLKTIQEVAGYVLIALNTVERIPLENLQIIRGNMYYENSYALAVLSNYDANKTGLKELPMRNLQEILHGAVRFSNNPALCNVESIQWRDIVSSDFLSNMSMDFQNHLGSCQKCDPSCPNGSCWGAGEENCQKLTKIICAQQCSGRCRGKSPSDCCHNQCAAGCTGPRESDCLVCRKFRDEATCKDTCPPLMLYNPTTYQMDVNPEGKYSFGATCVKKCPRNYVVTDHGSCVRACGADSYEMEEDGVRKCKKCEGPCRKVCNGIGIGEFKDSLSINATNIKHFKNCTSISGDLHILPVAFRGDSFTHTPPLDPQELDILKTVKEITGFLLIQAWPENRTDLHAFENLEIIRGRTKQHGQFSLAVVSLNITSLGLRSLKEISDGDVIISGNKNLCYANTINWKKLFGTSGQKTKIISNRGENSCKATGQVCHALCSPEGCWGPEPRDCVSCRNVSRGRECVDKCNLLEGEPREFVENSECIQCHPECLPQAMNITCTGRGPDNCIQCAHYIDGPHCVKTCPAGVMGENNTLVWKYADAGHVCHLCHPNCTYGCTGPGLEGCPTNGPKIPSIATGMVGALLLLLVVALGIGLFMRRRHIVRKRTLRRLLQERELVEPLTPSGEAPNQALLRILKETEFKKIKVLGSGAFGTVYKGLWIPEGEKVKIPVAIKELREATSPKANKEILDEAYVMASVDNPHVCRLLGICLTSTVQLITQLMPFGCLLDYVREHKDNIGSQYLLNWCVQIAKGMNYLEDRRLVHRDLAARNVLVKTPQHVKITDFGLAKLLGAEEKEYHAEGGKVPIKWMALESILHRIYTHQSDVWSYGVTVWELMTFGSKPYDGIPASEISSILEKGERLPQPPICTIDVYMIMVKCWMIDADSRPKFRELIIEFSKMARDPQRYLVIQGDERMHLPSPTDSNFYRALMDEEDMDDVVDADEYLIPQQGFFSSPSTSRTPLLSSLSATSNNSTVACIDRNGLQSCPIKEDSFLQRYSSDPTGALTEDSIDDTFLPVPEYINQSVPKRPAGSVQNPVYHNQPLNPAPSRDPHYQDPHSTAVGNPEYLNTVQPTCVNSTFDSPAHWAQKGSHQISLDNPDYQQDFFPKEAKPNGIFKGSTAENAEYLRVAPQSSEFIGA

[8] = molecular target: Follistatin-related protein 3 (Homo sapiens) (UniProt O95633); test: FSTL3 binders on small-molecule microarrays, primary screen, biochemical, small-molecule microarray, 635 nm fluorescence (AID 1105); conditions: FSTL3 binding, higher = more signal;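 further: score merges emission near 667 nm and signal to noise per printed spot across three slides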
Sequence of Follistatin-related protein 3 (Homo sapiens) (O95633 whole entry, looked up): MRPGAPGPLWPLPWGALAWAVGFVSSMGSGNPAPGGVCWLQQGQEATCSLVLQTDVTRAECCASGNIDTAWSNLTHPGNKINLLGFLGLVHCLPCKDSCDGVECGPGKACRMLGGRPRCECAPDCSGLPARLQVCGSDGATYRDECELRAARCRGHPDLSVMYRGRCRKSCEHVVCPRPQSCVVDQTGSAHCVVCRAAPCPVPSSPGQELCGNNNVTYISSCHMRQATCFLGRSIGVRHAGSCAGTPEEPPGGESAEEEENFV

[9] = molecular target: Dickkopf-related protein 1 (Homo sapiens) (UniProt O94907); test: DKK1 binders on small-molecule microarrays, primary screen, biochemical, small-molecule microarray, 635 nm fluorescence scan (AID 1106); conditions: DKK1 binding, higher = more signal;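 further: score merges emission near 667 nm with signal to noise over three replicate slides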
Sequence of Dickkopf-related protein 1 (Homo sapiens) (O94907 whole entry, looked up): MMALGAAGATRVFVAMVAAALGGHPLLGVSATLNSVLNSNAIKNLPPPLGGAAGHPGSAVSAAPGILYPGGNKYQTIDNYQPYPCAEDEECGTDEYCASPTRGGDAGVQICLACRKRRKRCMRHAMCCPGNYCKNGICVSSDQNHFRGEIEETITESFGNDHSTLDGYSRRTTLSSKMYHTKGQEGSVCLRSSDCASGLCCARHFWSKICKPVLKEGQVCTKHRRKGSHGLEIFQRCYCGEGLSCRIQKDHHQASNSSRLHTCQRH

[10] = tested on: Inhibin beta A chain (activin A); test: INHBA (activin A) binders on microarrays, primary screen, biochemical, small-molecule microarray, 635 nm fluorescence scan (AID 1107); conditions: small-molecule microarray binding, higher = more signal;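 further: mouse activin A protein probed at 4.33 µg/mL on printed slides; score merges bound-protein fluorescence near 667 nm with spot signal-to-noise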
[11] = tested on: Human papillomavirus type 1a protein E7 (residues 44-93); test: HPV1a E7 fragment binders on microarrays, primary screen, biochemical, small-molecule microarray, residues 44-93, 635 nm fluorescence (AID 1108); conditions: small-molecule microarray binding, fluorescence 635 nm; higher = more signal;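 further: E7 fragment applied at 1 µg/mL in TBST for 1 h at 4 C; score combines spot fluorescence with its signal to noise ratio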
[12] = modulators of HCV replicon luciferase signal, primary screen, HCV replication inhibitor project, Huh7 cells, luciferase reporter (AID 1109); conditions: 48 h, higher = more signal;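 further: huh7 hepatoma cells harbouring a luciferase neomycin HCV replicon reporter; luciferase luminescence as measure of HCV replicon replication; test concentration not given here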
[13] = molecular target: Left-right determination factor 2 (Homo sapiens) (UniProt O00292); test: LEFTY2 binders on small-molecule microarrays, primary screen, biochemical, small-molecule microarray, 635 nm fluorescence scan (AID 1110); conditions: LEFTY2 binding, higher = more signal
Sequence of Left-right determination factor 2 (Homo sapiens) (O00292 whole entry, looked up): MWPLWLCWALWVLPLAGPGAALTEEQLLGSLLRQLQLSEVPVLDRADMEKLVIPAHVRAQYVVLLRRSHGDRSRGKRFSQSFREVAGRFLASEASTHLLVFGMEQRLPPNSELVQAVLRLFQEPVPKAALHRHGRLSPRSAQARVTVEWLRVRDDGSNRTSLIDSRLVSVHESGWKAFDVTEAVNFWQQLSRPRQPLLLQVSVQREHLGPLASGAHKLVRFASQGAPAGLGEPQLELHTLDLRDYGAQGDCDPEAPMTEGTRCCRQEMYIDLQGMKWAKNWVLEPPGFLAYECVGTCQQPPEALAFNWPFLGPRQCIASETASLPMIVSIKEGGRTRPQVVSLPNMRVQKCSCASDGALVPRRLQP

[14] = molecular target: Calmodulin-1 (Homo sapiens) (UniProt P0DP23); test: CALM1 binders on microarrays, EGTA buffer, profiling panel, biochemical, small-molecule microarray, Cy5-labelled CALM1 (AID 1111); conditions: Cy5-CALM1 binding fluorescence, higher = more signal;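 further: labelled calmodulin applied in Tris saline Tween buffer holding calcium plus EGTA and DTT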
[15] = molecular target: Calmodulin-1 (Homo sapiens) (UniProt P0DP23); test: calcium-bound CALM1 binders on microarrays, profiling panel, artefact control for SMM control-protein annotation, biochemical, small-molecule microarray, Cy5-labelled CALM1, plus calcium (AID 1112); conditions: Cy5-CALM1 binding fluorescence, higher = more signal;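 further: score merges spot fluorescence with signal to noise from triplicate slides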
[16] = small-molecule microarray binders of probe aWnt5a, primary screen, biochemical, biotinylated probe, 635/667 nm fluorescence (AID 1113); conditions: higher = more signal;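 further: score merges 667 nm fluorescence intensity with signal-to-noise per printed feature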
[17] = small-molecule microarray binders of probe aShh, primary screen, biochemical, biotinylated probe, 635/667 nm fluorescence (AID 1114); conditions: higher = more signal;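 further: probe is biotin-labelled aShh protein from a stem cell growth factor screen; measures binding of labelled protein to compounds printed on the slide; score merges feature fluorescence at 667 nm with signal-to-noise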
[18] = small-molecule microarray binders of probe aNog, primary screen, biochemical, biotinylated probe, 635/667 nm fluorescence (AID 1115); conditions: higher = more signal;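 further: probe is biotinylated aNog protein used at 0.15 µg/mL for 1 h at 4 C; z-score combines 667 nm fluorescence of each spot with its signal to noise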
[19] = molecular target: Torsin-1A-interacting protein 1 (Homo sapiens) (UniProt Q5JTV8); test: LAP1 binders from COS7 cell lysate, primary screen, small-molecule microarray, 635/667 nm fluorescence (AID 1116); conditions: COS7-hLAP1 lysate binding, 635 nm fluorescence, higher = more signal
Sequence of Torsin-1A-interacting protein 1 (Homo sapiens) (Q5JTV8 whole entry, looked up): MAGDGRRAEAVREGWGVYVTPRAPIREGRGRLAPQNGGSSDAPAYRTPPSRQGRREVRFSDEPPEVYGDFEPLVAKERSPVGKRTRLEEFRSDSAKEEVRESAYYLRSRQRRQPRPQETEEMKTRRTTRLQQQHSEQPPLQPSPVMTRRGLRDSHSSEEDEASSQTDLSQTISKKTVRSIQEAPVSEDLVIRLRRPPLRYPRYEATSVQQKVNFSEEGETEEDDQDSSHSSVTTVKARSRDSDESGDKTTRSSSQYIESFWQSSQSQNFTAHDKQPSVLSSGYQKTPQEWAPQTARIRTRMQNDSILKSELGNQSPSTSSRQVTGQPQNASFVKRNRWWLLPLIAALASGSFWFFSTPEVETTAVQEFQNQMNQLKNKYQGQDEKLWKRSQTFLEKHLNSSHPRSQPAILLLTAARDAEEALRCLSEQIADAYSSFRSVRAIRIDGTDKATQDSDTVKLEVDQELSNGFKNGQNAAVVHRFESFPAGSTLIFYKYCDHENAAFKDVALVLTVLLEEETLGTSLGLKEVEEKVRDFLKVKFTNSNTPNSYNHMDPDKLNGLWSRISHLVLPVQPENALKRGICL

[20] = molecular target: Alpha-bungarotoxin (Bungarus multicinctus) (UniProt P60615); test: alpha-bungarotoxin binders on microarray, profiling panel, artefact control for SMM control protein annotation, biochemical, small-molecule microarray, Alexa647 label, 635/667 nm fluorescence (AID 1117); conditions: alpha-BTX-A647 binding fluorescence, higher = more signal
Sequence of Alpha-bungarotoxin (Bungarus multicinctus) (P60615 whole entry, looked up): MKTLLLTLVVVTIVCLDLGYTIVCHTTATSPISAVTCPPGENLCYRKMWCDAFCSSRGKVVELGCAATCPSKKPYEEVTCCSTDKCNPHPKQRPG

SMILES | composite z-score [1] | composite z-score [2] | composite z-score [3] | z-score [4] | composite z-score [5] | composite z-score [6] | composite z-score [7] | composite z-score [8] | composite z-score [9] | composite z-score [10] | composite z-score [11] | z-score [12] | composite z-score [13] | composite z-score [14] | composite z-score [15] | composite z-score [16] | composite z-score [17] | composite z-score [18] | composite z-score [19] | composite z-score [20]
COCCOC(=O)N1C(=O)[C@@]2(c3cc(C#CCCO)ccc31)[C@H](c1ccc(O)cc1)N1[C@H](c3ccccc3)[C@H](c3ccccc3)OC(=O)[C@H]1[C@@H]2C(=O)N1CCc2cc(OC)c(OC)cc2C1 | 1.16 | 0.058 | 0.342 | 0.305 (inactive) | 1.39 | 1.31 | 0.878 | 1.44 | 0.993 | 1.01 | 1.41 | -0.561 | 1.14 | 0.422 | -0.0529 | 0.129 | -0.153 | 1.32 | 1.13 | 1.11
C[C@]1(C(=O)NCC(F)(F)F)c2ccccc2C(=O)N(Cc2ccc(OC(F)(F)F)cc2)[C@H]1c1ccc(CO)cc1 | 1.34 | -0.0378 | 0.0314 | -0.24 (inactive) | 0.155 | -0.507 | 0.179 | -0.345 | 0.0106 | 0.19 | 0.26 | -1.11 | -0.143 | -0.0779 | -0.373 | -0.154 | -0.0626 | -0.519 | -0.115 | 0.25
O=C1NC(=O)C2C1C=CC(C(O)c1ccc(F)cc1)N2Nc1ccccn1 (stereo not given) | 1.06 | -0.118 | 0.243 | 1.23 (inactive) | 0.138 | -0.371 | 0.255 | -0.0918 | 0.297 | 0.877 | 0.164 | 0.305 | -0.0392 | 0.0754 | -0.255 | -0.124 | 0.0684 | 0.147 | 0.513 | 0.349
Cc1ccc(S(=O)(=O)N2[C@@H](c3ccccc3)C(C(=O)O)=CC[C@H]2c2ccc(C#N)cc2)cc1 | 1.16 | 0.543 | 0.864 | -0.0152 (inactive) | 0.888 | 0.379 | 0.0164 | 0.273 | -0.522 | 0.667 | 1.24 | -0.494 | -0.145 | 0.302 | -0.269 | 0.0267 | 0.385 | 0.823 | 1.84 | 1.57
CCCCCCc1nc(-c2ccc(OC)nc2)cc2c1[Si](C(C)C)(C(C)C)OC2 | 0.0342 | -0.251 | -0.037 | -0.589 (inactive) | -0.322 | -0.574 | -0.459 | -0.351 | -0.329 | 0.96 | -0.611 | 1.09 | -0.147 | -0.464 | 0.0559 | -0.0643 | -0.262 | -0.0965 | -0.346 | 0.502
CCCCC(O)C1C=CC2C(=O)NC(=O)C2N1Nc1ccccn1 (stereo not given) | 1.1 | 0.0006 | -0.0537 | 2.17 (inactive) | -0.0249 | 0.0652 | 0.207 | -0.404 | 0.0816 | 0.555 | -0.382 | -1.11 | 0.132 | -0.0937 | -0.466 | -0.1 | 0.25 | 0.289 | 0.233 | 0.275

Source: PubChem BioAssay
